# Assay outcomes deposited in PubChem by several laboratories.
# BoNT F protease: blocks Botulinum neurotoxin F light chain protease; Multiplex microsphere protease cleavage assay, flow cytometry; 360,000 compounds, 0.22% hits; inhibition, % at 10 µM; in the data active = inhibition above about 35%, passing the limit was not always enough; inconclusive = no clear call, values can overlap the other calls; also: plate controls were buffer without enzyme for full effect and enzyme alone for no effect
# Anthrax LF inh2: inhibitors of Bacillus anthracis lethal factor protease | P15917 | multiplex microsphere protease cleavage assay, LF | inhibition, % at 10 µM | 360,000 compounds, 0.12% hits | AID 588501; also: plate controls were buffer without enzyme for full effect and enzyme alone for no effect
# DUSP3 inh: blocks human VHR1 dual specificity phosphatase; P51452; recombinant VHR phosphatase, pNPP absorbance; inhibition, % at 13.3 µM; 290,000 compounds, 0.52% hits; AID 1654; in the data active = inhibition above about 50%
# Target sequence (P51452 whole entry, looked up): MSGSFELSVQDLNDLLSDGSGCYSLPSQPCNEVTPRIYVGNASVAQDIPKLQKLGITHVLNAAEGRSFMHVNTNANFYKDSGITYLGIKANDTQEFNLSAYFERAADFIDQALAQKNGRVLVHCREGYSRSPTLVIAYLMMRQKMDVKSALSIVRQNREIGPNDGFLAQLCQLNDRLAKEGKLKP
# MazF activator: activators of E. coli MazEF toxin-antitoxin RNase. P0AE70. FAM/BHQ RNA-DNA oligo cleavage fluorescence, 5 h. activation, % at 20 µM. 350,000 compounds, 0.32% hits; in the data active = activation above about 50%
# Target sequence (P0AE70 whole entry, looked up): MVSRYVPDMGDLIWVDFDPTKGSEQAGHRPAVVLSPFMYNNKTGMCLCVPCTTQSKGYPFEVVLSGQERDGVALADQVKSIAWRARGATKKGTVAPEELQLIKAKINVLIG
# Bead autofluor: compound fluorescence in toxin protease inhibitor counterscreen; compound autofluorescence counterscreen, microsphere flow cytometry; active compounds read high; AID 624483; fluorescence intensity (test concentration not listed); 360,000 compounds, 3.1% hits; in the data active = fluorescence intensity above about 16000; inconclusive = no clear call, values can overlap the other calls
# BoNT A protease: blocks Botulinum neurotoxin A light chain protease; 360,000 compounds, 0.17% hits; multiplex microsphere protease substrate cleavage, flow cytometry; AID 588499; inhibition, % at 10 µM; also: plate controls were buffer without enzyme for full effect and enzyme alone for no effect
# An asterisk follows results filed as active; ? = inconclusive; . = no result shown. Hits are enriched below; roughly 4.1% of the tested compounds scored in any of these assays. Rule as the data show it, unless noted: active = inhibition above about 30%; inconclusive = no clear call, values can overlap the other calls; inactive = below that.
SMILES,BoNT F protease,Anthrax LF inh2,DUSP3 inh,MazF activator,Bead autofluor,BoNT A protease
COCCCn1c(SCC(=O)N2CCCC(C)C2)nnc1-c1ccco1 (configuration not stated),1,2,-8,-7,21046*,-3
CCOc1ccccc1C(=O)N(CN1CCCC1=O)c1cccc(Cl)c1,1,-5,29,5,21571*,?
Cn1c(=O)oc2cc(S(=O)(=O)NCCN3CCc4ccccc4C3)ccc21,1,-5,35,0,4614,-1
CSc1nc(Cc2ccccc2)nc2ccccc12,-4,1,53*,-7,2201,0
COc1ccccc1NC(=O)Nc1ncccc1C,1,0,1,3,22096*,2
CC(=O)c1ccc(OCc2cc(C(=O)N3CCC[C@H]3CO)no2)cc1,-4,-4,60*,10,5964,-1
O=C1CSc2ccccc2N1Cc1ccc(F)cc1,14,-4,10,-1,21142*,6
O=C(CSc1nnc2n1CCCN2C(=S)Nc1ccc(Cl)cc1)c1ccccc1,6,0,31,-20,20424*,4
CCN(CC)CCNC(=O)C(C)c1nn(CC)c(=O)c2ccccc12 (configuration not stated),1,0,3,7,22461*,1
CS(=O)(=O)Nc1cccc(-c2ccc3nncn3c2)c1,-9,-4,.,.,3084,0
C[C@H](CO)N1C[C@H](C)[C@H](CN(C)S(=O)(=O)c2ccccc2F)OCc2cnnn2CCCC1=O,-4,2,.,7,3841,0
C=CCN(C(C(=O)OC)C(C)C)S(=O)(=O)CCNCc1ccccc1 (configuration not stated),-13,-4,.,7,3007,0
Cc1ccc(-n2c(SCC(=O)N3CCCCC3)nc(O)c(Cc3ccccc3)c2=O)cc1,-3,-2,34,8,5096,0
COc1cc(NC(=O)CSCC(=O)Nc2cc(OC)cc(OC)c2)cc(OC)c1,.,.,30,6,.,.
Cc1cc(C)n(-c2ccc(Oc3ccccc3)c(S(=O)(=O)O)c2)n1,-8,-3,18,6,2622,0
Nc1ccc(S(=O)(=O)N2CCCC2C(=O)O)cc1 (configuration not stated),-11,5,-3,-1,5844,0
CCOc1ccc(C(=O)N2CCCC(c3nc(-c4cccs4)no3)C2)cc1 (configuration not stated),-3,-5,23,7,4435,-1
CCCn1c(-c2cccs2)nc2c1c(=O)[nH]c(=O)n2Cc1ccccc1,-6,4,6,83*,4177,0
Cc1cccc(C)c1NC(=O)C1c2ccccc2OCC(=O)N1Cc1ccccc1 (configuration not stated),-4,-3,.,.,5810,0
O=S(=O)(/N=C/c1c(O)ccc2ccccc12)c1ccccc1,42*,2,54*,-4,3955,-1
O=C(Nc1ccccc1F)c1ccc2sc([C@H]3C[C@H](O)[C@@H](CO)O3)nc2c1,-1,1,.,.,3382,0
O=C(Cn1cnc2sc(-c3ccccc3)cc2c1=O)NCc1ccccc1,-1,0,6,-25,9905,0
CCCCNC(=O)C1(C)CCCCN1C(=O)c1cccs1 (configuration not stated),-2,0,.,.,3581,0
O=C(c1ccc(F)cc1)c1cc2ccccc2o1,1,-2,0,8,24066*,-1
N#C/C(=C/C=C/c1ccccc1)C(=O)Nc1ccccc1,-10,-1,-5,-3,18225*,?
SMILES,BoNT F protease,Anthrax LF inh2,DUSP3 inh,MazF activator,Bead autofluor,BoNT A protease
Cc1ccc(S(=O)(=O)NCCC(=O)NCC(c2cccs2)N(C)C)cc1 (configuration not stated),-2,-3,.,3,3049,1
O=C(NC1CCCCC1)C1CCN(S(=O)(=O)c2cccs2)CC1,4,-2,19,-2,3849,1
O=C(O)c1cc2cc(Cl)ccc2oc1=O,3,-2,1,1,22395*,1
O=C(Cn1cnc2cc([N+](=O)[O-])ccc2c1=O)Nc1cccc(S(=O)(=O)N2CCCCC2)c1,-3,0,.,7,5283,0
COc1cccc2nc3c(C(=O)NCCN(C)C)cccc3cc12,-14,3,.,-10,3587,2
N#Cc1c(N)nc(N2CCCC2)c(C#N)c1-c1ccc(Cl)cc1,-6,-6,-12,66*,9535,-1
Cc1cc(C(=O)CN2C(=O)c3ccccc3C2=O)c(C)n1Cc1cccs1,-3,-1,4,68*,24091*,-4
C/C(=N\NS(=O)(=O)c1ccc(Cl)c([N+](=O)[O-])c1)c1cc2ccccc2o1,-12,0,22,-6,22417*,?
Nc1c(C(=O)c2ccccc2)oc2ccc(Br)cc12,-3,-4,22,-13,20833*,-1
O=C(COC(=O)c1cnccn1)NCCc1ccccc1,1,-14,8,-3,?,0
Cc1ccc(OC(C)C(=O)N2CCCc3ccccc32)cc1 (configuration not stated),-8,-7,39,-1,17127*,?
c1ccc(-n2nnnc2SCc2cn3cccnc3n2)cc1,0,-4,-15,-17,23611*,0
CC1(C)CC(=O)CC(C2(O)C(=O)N(Cc3ccccc3)c3ccccc32)O1 (configuration not stated),-4,-3,16,1,5390,0
COc1cc(C2NC(=S)NC(c3ccccc3)=C2C(C)=O)cc(Cl)c1OCC(=O)O (configuration not stated),-1,1,36,5,23312*,0
Cc1ccc(/C=C/C(=O)c2ccccc(=O)c2O)cc1C,-7,5,-5,2,2566,12
CN(C)c1ccc(CN(C(=O)c2cc3ccccc3oc2=O)C2CCS(=O)(=O)C2)cc1 (configuration not stated),3,-2,1,1,5643,1
Cn1c(C(=O)NCc2ccc3c(c2)OCO3)cc2sccc21,-5,-1,-17,4,17632*,-3
O=C(CN1C(=O)NC(c2ccccc2)(c2ccccc2)C1=O)NCCc1ccc(F)cc1,-1,3,.,1,4525,-1
CCOC(=O)C1CCCN(C(=S)Nc2ccc(C)cc2C)C1 (configuration not stated),-2,-1,16,2,16244*,0
Cc1cccc(N(C(=O)c2snc(C(N)=O)c2N)C(C(=O)NCc2ccccc2)c2ccncc2)c1 (configuration not stated),-25,3,2,7,3974,-5
